Reference: PubChem BioAssay (Tox21)
A number with no mark means an inactive call. A call without a number means that no potency is given here. Activity calls are given as the source filed them. Calls follow the shape of the dose curve; as a rule, active = well fitted activation curve with a large enough effect in the repeat runs; inconclusive = weak or mixed curves; inactive = flat fitted curve, though single readings scatter.

Each compound was assayed against KiSS-1 receptor (Homo sapiens) (UniProt Q969F8) (assay: Human kisspeptin (KISS1R) small molecule agonists, calcium flux assay in KISS1R-HEK293 cells (AID 1920064)). Conditions: KISS1R-HEK293, calcium flux fluorescence, agonist; series mostly up to 76.8 µM.
KiSS-1 receptor (Homo sapiens), sequence (Q969F8 whole entry, looked up): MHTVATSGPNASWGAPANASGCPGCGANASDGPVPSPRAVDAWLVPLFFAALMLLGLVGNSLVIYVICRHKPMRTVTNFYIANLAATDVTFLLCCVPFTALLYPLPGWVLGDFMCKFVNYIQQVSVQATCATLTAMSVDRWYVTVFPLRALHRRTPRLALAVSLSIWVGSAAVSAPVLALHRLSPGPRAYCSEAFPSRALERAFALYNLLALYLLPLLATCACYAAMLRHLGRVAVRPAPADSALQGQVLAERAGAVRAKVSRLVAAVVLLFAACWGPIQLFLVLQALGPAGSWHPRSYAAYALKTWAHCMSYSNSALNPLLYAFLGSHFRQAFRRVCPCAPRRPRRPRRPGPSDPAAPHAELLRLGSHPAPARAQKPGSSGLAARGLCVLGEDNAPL
Source text: National Center for Advancing Translational Sciences [NCATS]
Division of Preclinical Innovation [DPI]
U.S. Environmental Protection Agency [EPA]
National Institutes of Environmental Health Sciences [NIEHS]
National Toxicology Program [NTP]
U.S. Food and Drug Administration [FDA]
Kisspeptin and its receptor KISS1R play key roles in mammalian reproduction due to their involvement in the onset of puberty and control of the hypothalamic-pituitary-gonadal axis such as regulates GnRH release from the hypothalamus. The kisspeptin/KISS1R system also plays a direct role in peripheral organs (including the ovary, testis, uterus, and placenta) and is implicated in reproductive diseases such as miscarriage and polycystic ovary syndrome (PCOS). Abnormal KISS1R activity is associated with abnormal puberty, infertility, endometriosis, and hormone-dependent tumors. The KISS1 receptor (KISS1R, also called GPR54), a G-protein-coupled receptor (GPCR), acts (through phospholipase C) to increase intracellular inositol trisphosphate and then release intracellular calcium stores. Cell-based KISS1R-HEK293 assay is using HEK293 cells that have been genetically engineered to express the human KISS1R, which activity can be measured by calcium signaling. A compound/drug can activate (agonist) KISS1R that can be monitored by levels of intracellular calcium.
KISS1R-HEK293 cells developed by Codex Corp contain human KISS1R gene, which was stably integrated into HEK 293 cells. The compound activation can be detected by fluorescence intensity via calcium flux assay. This cell line has been used to screen the Tox21 10K compound library to identify agonists of KISS1R.
KISS1R-Hek293 cells were dispensed at 1500 cells/4uL/well in 1536-well black wall/clear bottom plates using a multidrop dispenser. After the assay plates were incubated at a 37 C/5% CO2 incubator for 18 hours, 4 microL of Calcium Dye Solution was added to each well. The plates were incubated at 37 C for 1 hour. And then 23 nL of compounds dissolved in DMSO, positive controls, or DMSO only was transferred to the assay plate by a pin tool station. The fluorescence intensity in the plates was measured using FDSS 7000EX kinetic plate reader with a filter set of Ex/Em=480/540 for 3 min at 1 sec intervals. Each test compound was measured at 15 concentrations and in triplicates.
Potency is read from the fitted curve at half-maximal effect.

SMILES | Potency | activation
CCCCCCCCCCC[C@@H](C[C@@H]1OC(=O)[C@H]1CCCCCC)OC(=O)[C@H](CC(C)C)NC=O | inactive | 
CC(=O)NC1(c2cccc(F)c2)CCN(CC[C@@]2(c3ccc(Cl)c(Cl)c3)CN(c3ccccc3)C(=O)CO2)CC1 | inactive | 
CCCCCCCCCCCCCCC[C@H](O)[C@@H](N)CO | inactive | 
CO/N=C1\CN(c2nc3c(cc2F)c(=O)c(C(=O)O)cn3C2CC2)CC1CN (stereo not given) | inactive | 
CC(=O)Nc1ccccc1O | inactive | 
Cc1cccc2c1cc1ccc3cccc4ccc2c1c34 | inactive | 
CC1(C)O[C@@H]2C[C@H]3[C@@H]4CCC5=CC(=O)CC[C@]5(C)[C@@]4(F)[C@@H](O)C[C@]3(C)[C@]2(C(=O)CCl)O1 | inactive | 
O=C(Nc1cccc(C(F)(F)F)c1)c1cc(Br)cc(Br)c1O | inactive | 
CCC(CN)=C(c1ccccc1)c1ccccc1 | inactive | 
Cc1cc(O)c2c(c1)C(=O)c1cc(O)cc(O)c1C2=O | inactive | 
CC(=O)NCCCS(=O)(=O)O | 11.9 µM (active) | 
COC(=O)c1nc(Cl)c(Cl)nc1N | inactive | 
C=C[Si]1(C)O[Si](C)(C=C)O[Si](C)(C=C)O[Si](C)(C=C)O1 (stereo not given) | inactive | 
CC(=O)OCC(CCn1cnc2cnc(N)nc21)COC(C)=O | inactive | 
CC(=O)c1ccc([N+](=O)[O-])cc1 | inactive | 
Oc1ccc(Cl)cc1C1CCCC1 | inactive | 
O=[N+]([O-])c1ccc(Cl)cc1Cl | inactive | 
O=C(NO)C1(NS(=O)(=O)c2ccc(Oc3ccc(F)cc3)cc2)CCOCC1 | inactive | 
Cc1c(F)c(N2CCNC(C)C2)cc2c1c(=O)c(C(=O)O)cn2C1CC1 (stereo not given) | inactive | 
CCc1nn(CCCN2CCN(c3cccc(Cl)c3)CC2)c(=O)n1CCOc1ccccc1 | inactive | 

SMILES | Potency | activation
CC(C)c1nc(CN(C)C(=O)N[C@H](C(=O)N[C@@H](Cc2ccccc2)C[C@H](O)[C@H](Cc2ccccc2)NC(=O)OCc2cncs2)C(C)C)cs1 | inactive | 
C=C(C)C1CC=C(C)C(=O)C1 (stereo not given) | inactive | 
Cc1ccc(O)c([C@H](CCN(C(C)C)C(C)C)c2ccccc2)c1 | inactive | 
CO | inactive | 
CN(C)CCN(C)CCO | inactive | 
CCC(Cl)CC(Cl)C(Cl)C(Cl)C(Cl)C(C)Cl (stereo not given) |  | -1.96% [at 15.8 µM]
O=C(Nc1ccccc1)OCC(CN1CCCCC1)OC(=O)Nc1ccccc1 (stereo not given) | inactive | 
Cc1cccc(OCCOc2cccc(C)c2)c1 | inactive | 
CC1(C)CCC[C@]2(C)[C@H]3CC(=O)O[C@]3(C)CC[C@@H]12 | inactive | 
CCCCNC1CC(C)(C)NC(C)(C)C1 | inactive | 
O=CNc1ccccc1 | inactive | 
CCCCCCCCCCCCOCCOS(=O)(=O)O | inactive | 
CC(C(=O)O)c1ccc(C(=O)c2cccs2)cc1 (stereo not given) | inactive | 
CN1CCC(N(Cc2cccs2)c2ccccc2)CC1 | inactive | 
CO[Si](OC)(c1ccccc1)c1ccccc1 | inactive | 
CCC(Cl)CCC(Cl)C(Cl)CC(Cl)C(Cl)C(Cl)CCl (stereo not given) | inactive | 
CC(C)c1ccccc1 | inactive | 
CC(C)c1ccc2ncccc2c1 | inactive | 
N#Cc1ccccc1O | inactive | 
C[C@@H]1C[C@H]2[C@@H]3CCC4=CC(=O)C=C[C@]4(C)[C@@]3(Cl)[C@@H](O)C[C@]2(C)[C@@]1(OC(=O)c1ccco1)C(=O)CCl | inactive | 
